99 molecules from PubChem BioAssay AID1578 (Sanford-Burnham Center for Chemical Genomics, 2009) can be followed below.

The inhibition is the change of the read-out against control, counted positive when it falls.

The whole screen tested about 290,000 compounds, of which about 3,000 (1%) were called active. No stated cut-off is given here; in the data, active means inhibition mostly above about 36% (no sharp cut-off); inactive means mostly below about 34%. Many of the other results were omitted from the sample, so actives are more common in it than they were.

The nature of this assay: inhibition of NOD1-driven NF-kB reporter – cell-based, luminescence, uHTS, primary screen (AID 1578).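 Further: HEK-293T reporter cells stimulated with the NOD1 agonist gamma-tri-DAP.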 The conditions noted are these: NOD1-driven NF-kB luciferase reporter cells, at 4 µM, active compounds read high. For orientation: Reporter assays use an easily measured gene product as a stand-in for the process of interest.
On to `COc1ccc(C(=O)c2no[n+]([O-])c2C(=O)c2ccc(OC)cc2)cc1`, for which the inhibition was 6.8% (inactive).

Turning to `Cc1cccc(C)c1-n1nnnc1S(=O)(=O)Cc1ccccc1Cl`, the inhibition is -16.2% (inactive).

Take `COc1ccc(CN(CC(=O)NCc2ccco2)C(=O)CCC(=O)Nc2ccccn2)cc1`: the inhibition was -20.6% (inactive).

Consider `CCOc1ccc(N(C(=O)/C=C/C(=O)Nc2cc(C)on2)C(C(=O)NC2CCCC2)c2ccccc2C)cc1` (centres undefined), for which the inhibition was 52.5% (inactive).

With `CCOC(=O)CNC(=O)CSc1nnc(NC(=O)c2ccc(C)cc2)s1`, the inhibition was 44.8% (active).

For `CCOC(=O)c1ccc2ncc(C(=O)OCC)c(Nc3ccc(N4CCOCC4)cc3)c2c1`, the inhibition is 107% (active).

`O=C(NCCc1ccccc1)C(=O)N/N=C/c1ccccc1C(F)(F)F`: the inhibition is -5.8% (inactive).

With `C/C(=N/Nc1ncc(C(F)(F)F)cc1Cl)c1ccncc1`, the inhibition was -9% (inactive).

Regarding `Cc1ccc2c(c1)[nH]c1c(N3CCN(Cc4ccc5c(c4)OCO5)CC3)ncnc12`, the inhibition is 58.5% (inactive).

As for `Cc1ccc(S(=O)(=O)CNC(=O)c2ccccc2)cc1`, the inhibition was -6.8% (inactive).

On to `Cc1cc(C(=O)CN2C(=O)C(=O)N(Cc3ccccc3)C2=O)c(C)n1CC1COc2ccccc2O1` (centres undefined), for which the inhibition was 27.8% (inactive).

Turning to `CC(=O)Nc1cn(-c2ccccc2)nc1-c1ccccc1`, the inhibition is -27.2% (inactive).

As to `Nc1c(Cl)ncnc1N/N=C/c1ccnc2ccccc12`, the inhibition is 8.6% (inactive).

For `CC1CCc2c(sc3ncnc(N4CCOCC4)c23)C1` (centres undefined), the inhibition is -28.8% (inactive).

On to `CS(=O)(=O)c1ccc(Cl)c(NC(=O)Cc2c(Cl)cccc2Cl)c1`, for which the inhibition is 19.7% (inactive).

For the molecule `CCOc1ccc(NC(=S)Nc2ccc(F)cc2)cc1`, the inhibition is 2.3% (inactive).

Regarding `CN1CCN(CC(=O)Nc2nnc(-c3cccs3)s2)CC1`, the inhibition was -26.2% (inactive).

In the case of `CCCCNC(=O)CCn1c(=O)c2ccccc2n(CC(=O)N2CC(C)CC(C)C2)c1=O` (centres undefined), the inhibition is 21.3% (inactive).

Consider `Fc1ccc2[nH]c3c(N4CCN(Cc5ccc6c(c5)OCO6)CC4)ncnc3c2c1`, for which the inhibition is 58.2% (active).

Take `NC(=O)C1CCN(c2nc(C3CC3)nc3c2nnn3Cc2ccccc2Cl)CC1`: the inhibition was 10.7% (inactive).

Take `CCOC(=O)c1cnc(Nc2nc3ccccc3o2)nc1CN1CCN(C)CC1`: the inhibition is -1.5% (inactive).

As to `CCCNC(=O)c1ccc(N2CCC3(CC2)CC(c2ccccc2)=NO3)c(NC(=O)c2ccccc2)c1`, the inhibition is 21.3% (inactive).

As to `Fc1cccc(/C=N/Nc2ccc3ccccc3n2)c1`, the inhibition is 2.4% (inactive).

On to `COc1ccc(OCC(=O)N2CCc3ccccc3C2)cc1`, for which the inhibition is -21.2% (inactive).

In the case of `FC(F)(F)c1cccc(Cn2cnc(NC(=S)NCCc3ccccc3)n2)c1`, the inhibition is -22.4% (inactive).

As for `COc1cc(C(=O)Nc2sc3c(c2C(=O)O)CCC3)cc(OC)c1OC`, the inhibition was 7.5% (inactive).

Consider `CN(C)C1(CN=Cc2cc(Cl)cc([N+](=O)[O-])c2O)CCCCC1`, for which the inhibition is -19% (inactive).

`CCOC(=O)C1CCN(CC(O)COCc2ccccc2)CC1` (centres undefined): the inhibition was 34.7% (active).

Turning to `CCCSc1nsc(NC(=O)Nc2ccc(F)cc2F)n1`, the inhibition is 43% (inactive).

As to `CC1CCc2nc(/C(C#N)=C/c3ccncc3)sc2C1` (centres undefined), the inhibition is 64.3% (active).

`O=C(NCCCCCCNC(=O)OC1CCS(=O)(=O)C1)OC1CCS(=O)(=O)C1` (centres undefined): the inhibition was 9.3% (inactive).

Consider `Cc1cccc(C)c1NC(=O)C1C2C=CC(C2)C1C(=O)O` (centres undefined), for which the inhibition was -40.2% (inactive).

As for `O=Cc1cc(CCC(=O)O)ccc1O`, the inhibition was 63% (active).

For `CC(C)(C)c1[nH]nc2c1C(c1ccsc1)C(C#N)=C(N)O2` (centres undefined), the inhibition is 59.2% (active).

Consider `CCOC(=O)c1[nH]n(-c2ccc(Cl)cc2)c(=O)c1C`, for which the inhibition is -33.9% (inactive).

Consider `CCCCOc1ccc(-c2ncc(C(=O)O)c(C)n2)cc1`, for which the inhibition is -62% (inactive).

As to `Cc1nc2cc(-c3ccccc3)[nH]n2c(=O)c1C`, the inhibition is -59.1% (inactive).

As to `CC(=O)NNC(=O)CCn1c2c(c3ccccc31)CCCC2`, the inhibition is -2% (inactive).

In the case of `CCn1c(=O)c(C(=O)Nc2ccccc2S(N)(=O)=O)c(O)c2ccccc21`, the inhibition was -15.7% (inactive).

As for `CN1C2=CC=CC=CC2=[N+](C)C12C([N+](=O)[O-])=CC(=[N+]([O-])[O-])C=C2[N+](=O)[O-]` (centres undefined), the inhibition was 57.4% (active).

Consider `COc1ccc(C(NC(C)=O)c2cc(Cl)c3cccnc3c2O)cc1` (centres undefined), for which the inhibition is -6.4% (inactive).

On to `COc1ccccc1C(=O)Nc1ccc2c(c1)CCCN2C(=O)c1cccs1`, for which the inhibition was -18.3% (inactive).

Turning to `O=C(Nc1nccs1)c1cn2ccccc2n1`, the inhibition is 22.8% (inactive).

Take `Cc1nc2ccc3[nH]snc3c2n1`: the inhibition was 20.2% (inactive).

Regarding `O=C(N/N=C/c1ccc(OC(F)F)cc1)c1ccc(CSc2nc3ccccc3[nH]2)cc1`, the inhibition was -27.9% (inactive).

As to `CCN(CC(=O)NCc1ccc(F)cc1)CC(=O)NC1CCCC1`, the inhibition was -35.5% (inactive).

Regarding `O=C(CN1C(=O)/C(=C/c2ccccc2F)Sc2ccccc21)NCc1cccnc1`, the inhibition is 59.2% (active).

`CCOc1ccccc1NC(=O)c1ccc(CN2CCc3ccccc3C2)cc1`: the inhibition is 25.2% (inactive).

Take `CCCCN(C)Cc1c(C)[nH]c2c(Cl)cccc2c1=O`: the inhibition was -15% (inactive).

On to `CNC(=O)Cc1csc2ccc(C)cc12`, for which the inhibition was 41.4% (active).

For `Cn1c(=O)c([N+](=O)[O-])c(Cl)c2ccccc21`, the inhibition was -31.4% (inactive).

On to `C/C(=N\NC(=O)c1cc(C)nc2ccccc12)c1ccco1`, for which the inhibition is -18.1% (inactive).

As for `CCNC(=S)N(Cc1ccc2c(c1)OCO2)C1CC(=O)N(c2ccc(F)cc2)C1=O` (centres undefined), the inhibition was -9.3% (inactive).

With `COc1cc2[nH]c(C(=O)NN)c(N)c2cc1OC`, the inhibition was -7.9% (inactive).

`COc1cc(-c2noc(C)c2-c2ccc(N(C)C)nc2)cc(OC)c1OC`: the inhibition was 62% (active).

Consider `Cc1cccc(C)c1OCc1nnc(SCC(=O)Nc2ccc(N3CCOCC3)cc2)o1`, for which the inhibition is 17.6% (inactive).

On to `CCSc1nc(N)c(C#N)c(-c2ccccc2Cl)c1C#N`, for which the inhibition is -2.6% (inactive).

Regarding `COc1ccc(S(=O)(=O)Nc2nc3ccccc3nc2Nc2ccc3c(c2)OCO3)cc1`, the inhibition is 7% (inactive).

Turning to `N#CC(C#N)=C1C=CC=CN1/C(=C\c1ccco1)C(=O)c1ccccc1`, the inhibition was -25.3% (inactive).

Consider `N#C/C(=C\c1ccc(F)c(Cl)c1)S(=O)(=O)c1ccccn1`, for which the inhibition was 0.3% (inactive).

For the molecule `CCOC(=O)N(NC(=O)C(O)(c1ccccc1)c1ccccc1)c1ccccc1`, the inhibition was -25.2% (inactive).

As to `C[C@@H]1CC[C@@]2(O[C@H](CCO)C[C@@H](O)[C@@H]2O)O1`, the inhibition is -47.3% (inactive).

As to `O=C(Cn1c(=O)oc2ccccc21)NC(=O)NCc1ccco1`, the inhibition was -3.9% (inactive).

Regarding `Cc1c(CCO)c(=O)[nH]n1S(=O)(=O)c1ccc(Cl)cc1Cl`, the inhibition is -2.3% (inactive).

As for `O=C(Nc1ccccc1)Nc1nc(-c2ccccc2)cs1`, the inhibition is -13.8% (inactive).

On to `CC(C)CC(=O)NC(NC(=S)Nc1sc2c(c1C#N)CCCC2)C(Cl)(Cl)Cl` (centres undefined), for which the inhibition is 64.5% (active).

As to `Cc1occc1C(=O)O/N=C(\N)c1ccccc1`, the inhibition was -8.7% (inactive).

As for `CCc1ccc2c(c1)C1(NN=C(c3ccc(C)cc3)S1)C(=O)N2` (centres undefined), the inhibition was 15.2% (inactive).

For `N#C/C(C(N)=O)=c1/ccc2c(c1)N1C3=C(CCCC3)CC3CCCCC31N=2` (centres undefined), the inhibition is 86.2% (active).

Take `COC(=O)Cc1c(C)c2ccc(OC3CCCCC3=O)c(C)c2oc1=O` (centres undefined): the inhibition is -8.8% (inactive).

As for `CCc1c(C)nc(Nc2nc(C)c3ccc(OC)cc3n2)[nH]c1=O`, the inhibition was -7.1% (inactive).

As to `Cc1ccc(C(=O)OCC(=O)c2c(N)n(C)c(=O)n(C)c2=O)cc1S(=O)(=O)N1CCCCC1`, the inhibition was -7.4% (inactive).

As to `Nn1cnnc1N/N=C/c1ccc(Cl)cc1Cl`, the inhibition is -3.2% (inactive).

Consider `O=C(COc1ccccc1)NNc1c2ccccc2nc2ccccc12`, for which the inhibition was 40.5% (inactive).

For the molecule `Cc1ccc(C(=O)CSc2cc(C)nc(SCC(=O)c3ccccc3)n2)cc1`, the inhibition was 61.4% (inactive).

On to `Cc1ccc(C(=O)CSc2nnc3c4ccccc4nc(C(C)(C)C)n23)cc1`, for which the inhibition was 92.5% (active).

Take `Cc1cc(N2CCN(c3nc(-c4ccccc4)cs3)CC2)c2ccccc2n1`: the inhibition was -3.1% (inactive).

Turning to `CCOC(=O)c1c(C)[nH]c(C)c1-c1ccccc1OC`, the inhibition is 13.9% (inactive).

As to `CC(C1CC1)N(Cc1ccccc1)C(=S)Nc1ccccc1Cl` (centres undefined), the inhibition was -9.7% (inactive).

Regarding `Cc1ccc2[nH]c3c(c2c1)CCNC3=O`, the inhibition is -41.5% (inactive).

Turning to `CC(=O)Nc1ccc(C2=NN(c3ccccc3)C(c3cccs3)C2)cc1` (centres undefined), the inhibition was -0.7% (inactive).

Turning to `CCCCC(=O)Nc1cc2nn(-c3ccc(OC)cc3)nc2cc1C`, the inhibition was -94.7% (inactive).

On to `O=C(O)c1ccccc1-n1cccc1C(=O)O`, for which the inhibition is -9.5% (inactive).

In the case of `CCOC(=O)c1ccc(NC(=O)COc2ccc(S(=O)(=O)NC(C)(C)C)cc2)cc1`, the inhibition was -33.5% (inactive).

For the molecule `CCCn1c(=N)n(CC(O)c2ccco2)c2ccccc21` (centres undefined), the inhibition was 1.5% (inactive).

For `O=C(NCCc1ccccc1)C(=O)NCC1OCCCN1S(=O)(=O)c1cccs1` (centres undefined), the inhibition was -40.9% (inactive).

Regarding `Cc1csc2c(N3CCN(C(=O)Nc4ccc(OC(F)(F)F)cc4)CC3)ncnc12`, the inhibition is 22.6% (inactive).

On to `COc1ccc(C(=O)C(CCCCC(CN(C)C)C(=O)c2ccc(OC)cc2)CN(C)C)cc1` (centres undefined), for which the inhibition was -6% (inactive).

Turning to `N#Cc1c(Nc2ccccc2)sc(C(=O)c2ccc(F)cc2)c1N`, the inhibition was 5.2% (inactive).

Consider `CC(CN1C(C)CCCC1C)OC(=O)c1ccc(Cl)cc1Cl` (centres undefined), for which the inhibition was -14.9% (inactive).

As to `COc1ccc(CCNC(=S)Nc2cccc(C)c2C)cc1`, the inhibition was -19.9% (inactive).

As to `Cc1cc(C)c(NC(=O)COC(=O)c2cc([N+](=O)[O-])ccc2N2CCOCC2)c(C)c1`, the inhibition is -25.6% (inactive).

Regarding `CCn1c(SCC(=O)N/N=C(\C)c2ccncc2)nnc1-c1ccc(C)cc1`, the inhibition is -7.3% (inactive).

For `Cn1cc(Br)c(C(=O)N/N=C/c2cccc(OC3CSC3)c2)n1`, the inhibition was 0.1% (inactive).

Take `O=C(O)c1cccc(COc2ccc3c(c2)CCC3)c1`: the inhibition was 92.4% (active).

As to `Cc1ccc(NC(=O)c2cncc(Br)c2)c(O)c1`, the inhibition is 66% (active).

Take `CCOC(=O)C1CCN(C(=O)CCCn2nc(C)c3c(C)n(-c4ccc(C)cc4)nc3c2=O)CC1`: the inhibition is -4.8% (inactive).

For `COc1ccc(OCc2cccc(C(=O)NN)c2)cc1`, the inhibition is 38.9% (inactive).

`Cc1ccc2ncnc(Nc3cccc([N+](=O)[O-])c3)c2c1`: the inhibition was 13.8% (inactive).
